From PubChem BioAssay (NCATS) come the findings set out here.

Inconclusive results are not listed. A number with no mark means an inactive call. The source made the active and inactive calls. Calls come from the whole dose curve; as a rule, active = well fitted inhibition curve with a large enough effect; inconclusive = small, poorly fitted or top-dose-only effect; inactive = flat fitted curve, though single readings scatter.

Experiment [1] is described as follows: Drug repurposing screens with cells derived from glioblastoma tumor samples (AID 1345199). Note: nearly all actives have a fitted effect of over 40% in size. The following applies: GBM patient neurospheres viability, ATP luminescence, 48 h. A digest of the protocol: (§1)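 Four patient lines of CD133+ GBM neurospheres were screened at several concentrations; hits were retested in those lines plus three slower-growing GBM lines, using 48-hour treatment and ATP-based viability.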

For a further experiment, the system named is astro (control astrocytes). The description is as above. The following applies: viability, ATP luminescence, 48 h; series mostly up to 45.9 µM. A digest of the protocol:
as §1

The mark [2] stands for this setting: at 45.9 µM (top of the series), tumour line B.
[3] abbreviates: at 45.9 µM (top of the series), tumour line D.
[4] abbreviates: at 46 µM (top of the series), tumour line A.
[5] abbreviates: at 46.1 µM (top of the series), tumour line C.
The mark [6] stands for this setting: at 20 µM (top of the series), tumour line C.
Where [7] appears, read: at 21.2 µM (top of the series), tumour line B.
The mark [8] stands for this setting: at 21.2 µM (top of the series), tumour line D.
The mark [9] stands for this setting: at 21.3 µM (top of the series), tumour line A.
% is set by controls: 0 for no effect and ±100 for the full control effect; potency is the fitted concentration of half-maximal effect.

Take `COC(=O)CCC[N+](C)(C)C`: the activity, negative = cell killing is 2.12% in experiment [1] (setting [2]), -8.53% in experiment [1] (setting [3]), -30.6% in experiment [1] (setting [4]) and -18.9% in experiment [1] (setting [5]). Further, the Potency entry in the experiment with astro was “inactive”.
The corresponding values for `CC(C)CCCC(C)NC(C)C` (stereo not given) are -14.7%, -20.7%, -22.7%, -7.93% and “inactive”.
Turning to `CC(=O)Nc1c(I)c(C(=O)N[C@H]2C(O)O[C@H](CO)[C@@H](O)[C@@H]2O)c(I)c(N(C)C(C)=O)c1I` (stereo not given in full), the activity, negative = cell killing is -5.11% in experiment [1] (setting [6]), -5.7% in experiment [1] (setting [7]), -16.2% in experiment [1] (setting [8]) and -16.4% in experiment [1] (setting [9]). Also, the Potency entry in the experiment with astro is “inactive”.
Take `CCCCCCCCCCCCCCCC(=O)OC[C@H](COP(=O)([O-])OCC[N+](C)(C)C)OC(=O)CCCCCCCCCCCCCCC`: the activity, negative = cell killing is -12.1% in experiment [1] (setting [2]), -1.49% in experiment [1] (setting [3]), -32.2% in experiment [1] (setting [4]) and -17.2% in experiment [1] (setting [5]). Also, the Potency result with astro was “inactive”.
On the same counts, the results for `CCCC(=O)O` are -1.41%, -13.2%, -10.6%, -26.8% and “inactive”.
The corresponding values for `NCC(O)CC(=O)O` (stereo not given) are -5.1%, -3.38%, -5.53%, 12.2% and “inactive”.
On the same counts, the results for `O=C1c2c(O)cccc2[C@H]([C@@H]2O[C@H](CO)[C@@H](O)[C@H](O)[C@H]2O)c2cc(CO)cc(O)c21` are -6.89%, -4.21%, -19.8%, -2.48% and “inactive”.
As for `CCCCC(O)c1ccccc1` (stereo not given), the activity, negative = cell killing in experiment [1] (setting [2]) was -4.84%; in experiment [1] (setting [3]), -15%; in experiment [1] (setting [4]) it was -44.5%; in experiment [1] (setting [5]) it was 0.769%. Moreover, the Potency result with astro was “inactive”.
For the molecule `CCCc1nc(C(C)(C)O)c(C(=O)OCc2oc(=O)oc2C)n1Cc1ccc(-c2ccccc2-c2nn[nH]n2)cc1`, the activity, negative = cell killing in experiment [1] (setting [2]) was -17.3%; in experiment [1] (setting [3]), -13.8%; in experiment [1] (setting [4]), -13%; in experiment [1] (setting [5]), -13.1%. Further, in the experiment with astro, the Potency entry is “inactive”.
For the molecule `CO/N=C(\C(=O)N[C@@H]1C(=O)N2C(C(=O)O)=C(C[N+]3(C)CCCC3)CS[C@H]12)c1csc(N)n1`, the activity, negative = cell killing in experiment [1] (setting [2]) was -2.14%; in experiment [1] (setting [3]) it was 5.4%; in experiment [1] (setting [4]) it was -4.98%; in experiment [1] (setting [5]) it was -21.1%. Moreover, in the experiment on astro, the Potency entry was “inactive”.
For the molecule `CCN(CC)CCOC[C@H]1O[C@@H](O)[C@H](OCCN(CC)CC)[C@@H](O)[C@@H]1O`, the activity, negative = cell killing in experiment [1] (setting [2]) is -9.61%; in experiment [1] (setting [3]), -16.5%; in experiment [1] (setting [4]) it was -26.4%; in experiment [1] (setting [5]), -24.8%. Besides, the Potency entry with astro was “inactive”.
`CCOC(=O)Oc1c(OC)cc(C(=O)O[C@@H]2C[C@@H]3CN4CCc5c([nH]c6cc(OC)ccc56)[C@H]4C[C@@H]3[C@H](C(=O)OC)[C@H]2OC)cc1OC`: the activity, negative = cell killing was -3.41% in experiment [1] (setting [6]), -4.13% in experiment [1] (setting [7]) and -4.51% in experiment [1] (setting [8]). In experiment [1] (tumour line A), the Potency was 5.62 µM (active). For the same molecule, the Potency entry in the experiment with astro is “inactive”.
For the molecule `NS(=O)(=O)c1cc2c(cc1Cl)NC(Cc1ccccc1)NS2(=O)=O` (stereo not given), the activity, negative = cell killing in experiment [1] (setting [2]) was 4.57%; in experiment [1] (setting [3]), 9.26%; in experiment [1] (setting [4]), -28.7%; in experiment [1] (setting [5]), 0.872%. In addition, the Potency result with astro was “inactive”.
On the same counts, the results for `CCCCCCCCCCCCOCCCN` are -9.11%, 2.93%, -39.4%, -14.6% and “inactive”.
On the same counts, the results for `Cc1ncc(C[n+]2csc(CCOP(=O)(O)O)c2C)c(N)n1` are -1.8%, -1.97%, -17%, -10.8% and “inactive”.
The corresponding values for `CC(C)(CO)[C@@H](O)C(=O)NCCCC(=O)O` are 2.97%, -4.32%, -3.96%, -7.77% and “inactive”.
Consider `NC[C@@H]1CC[C@@H](N)[C@@H](O[C@H]2[C@H](O)[C@@H](O[C@H]3O[C@H](CO)[C@@H](O)[C@H](N)[C@H]3O)[C@H](N)C[C@@H]2N)O1`, for which the activity, negative = cell killing in experiment [1] (setting [2]) was 0.351%; in experiment [1] (setting [3]), 3.76%; in experiment [1] (setting [4]), -27.2%; in experiment [1] (setting [5]), -13%. In addition, the Potency entry in the experiment with astro is “inactive”.
Regarding `NC(=O)C1c2ccccc2CCc2ccccc21`, the activity, negative = cell killing in experiment [1] (setting [2]) was 4.21%; in experiment [1] (setting [3]), -18.6%; in experiment [1] (setting [4]), -34%; in experiment [1] (setting [5]), -17.6%. The Potency entry with astro was “inactive”.
For `CC(C)(O/N=C(\C(=O)N[C@@H]1C(=O)N2C(C(=O)[O-])=C(C[n+]3ccccc3)CS[C@H]12)c1csc(N)n1)C(=O)O`, the activity, negative = cell killing in experiment [1] (setting [6]) is -8.81%; in experiment [1] (setting [7]) it was -13.9%; in experiment [1] (setting [8]), 1.29%; in experiment [1] (setting [9]), -19.8%. In the experiment with astro, the Potency result was “inactive”.
On the same counts, the results for `CO[C@H]1C[C@H](O[C@H]2[C@H](C)[C@@H](O[C@@H]3O[C@H](C)C[C@H](N(C)C)[C@H]3O)[C@@H](C)C[C@]3(CO3)C(=O)[C@H](C)[C@@H](O)[C@@H](C)[C@@H](C)OC(=O)[C@@H]2C)O[C@@H](C)[C@@H]1O` are -8.16%, -0.194%, -29.4%, -24% and “inactive”.
